# Results reported in the supplement of paper PMC10037445.
# Whole data set: some 2,900 compounds, median “NF-kB SEAP reporter activity, fold change vs agonist alone” near 0.99, cut for the highest 2% near 2.6. Only a selection was taken, and the highest values are over-represented in it overall.
# Legend:
# RAW-Dual [1] = experiment: NF-kB SEAP reporter activity, fold change vs agonist alone; higher = enhanced NF-kB activity
# In short: (§1)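 RAW-Dual macrophages (50,000 cells/well in DMEM, 384-well plates) received 50 nL of library stock by pin tool, then a PRR agonist 1 h later, and were kept at 37 °C, 5% CO2. After 20 hours, supernatant was read for IRF by QuantiLuc luminescence and for NF-κB by QuantiBlue absorbance at 620 nm. Reporter activity is fold change over agonist-alone wells. Cytotoxic wells had IncuCyte confluency below 70% of agonist controls in both mask sets.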
# RAW-Dual [2] = experiment: NF-kB SEAP reporter activity, fold change vs agonist alone; cytotoxicity flag (confluency mask): cytotoxic (confluency <70% of control); higher = enhanced NF-kB activity
# In short: as §1
# RAW-Dual [3] = experiment: NF-kB SEAP reporter activity, fold change vs agonist alone; cytotoxicity flag (confluency mask): not cytotoxic; higher = enhanced NF-kB activity
# In short: as §1
# [4] = agonist: ODN 1826 (TLR9) 0.5 ug/mL
# [5] = agonist: Pam2CSK4 (TLR2/6) 0.1 ug/mL
# [6] = agonist: Pam3CSK4 (TLR2/1) 0.1 ug/mL
# [7] = library stock concentration (final ~1000-fold dilution): 10 mM, cytotoxicity flag (confluency mask): not cytotoxic, agonist: Imiquimod (TLR7) […]
# [8] = library stock concentration (final ~1000-fold dilution): 10 mM, cytotoxicity flag (confluency mask): not cytotoxic, agonist: MPLA (TLR4) […]
structure (smiles),measurement,setting,value
O=S(=O)(NCCN1CCNCC1)c1ccc(NC2CCCCC2)c(NCc2ccccc2)c1,NF-kB SEAP reporter activity,"RAW-Dual [1]; library stock concentration (final ~1000-fold dilution): 10 mM, cytotoxicity flag (confluency mask): cytotoxic (confluency <70% of control), agonist: Imiquimod (TLR7) […]",1.27
same,NF-kB SEAP reporter activity,"RAW-Dual [1]; library stock concentration (final ~1000-fold dilution): 10 mM, cytotoxicity flag (confluency mask): cytotoxic (confluency <70% of control), agonist: MPLA (TLR4) […]",2.03
O=S(=O)(NCCN1CCNCC1)c1ccc(NC2CCCCC2)c(NCc2ccccc2)c1 (library stock concentration (final ~1000-fold dilution): 10 mM),NF-kB SEAP reporter activity,RAW-Dual [2]; agonist: LPS (TLR4) 0.1 ug/mL,1.57
same,NF-kB SEAP reporter activity,RAW-Dual [2]; [4],1.13
same,NF-kB SEAP reporter activity,RAW-Dual [2]; [5],1.04
same,NF-kB SEAP reporter activity,RAW-Dual [2]; [6],1.73
CN(C)CCCSC(=N)N.Cl.Cl (library stock concentration (final ~1000-fold dilution): 10 mM),NF-kB SEAP reporter activity,RAW-Dual [3]; agonist: LPS (TLR4) 0.1 ug/mL,1.14
same,NF-kB SEAP reporter activity,RAW-Dual [3]; [4],0.97
same,NF-kB SEAP reporter activity,RAW-Dual [3]; [5],1.01
same,NF-kB SEAP reporter activity,RAW-Dual [3]; [6],0.975
CN(C)CCCSC(=N)N.Cl.Cl,NF-kB SEAP reporter activity,RAW-Dual [1]; [7],0.831
same,NF-kB SEAP reporter activity,RAW-Dual [1]; [8],0.973
CC(C)CC(NC(=O)C1OC1C(=O)O)C(=O)NCCCCNC(=N)N (stereo not given),NF-kB SEAP reporter activity,RAW-Dual [1]; [7],0.971
same,NF-kB SEAP reporter activity,RAW-Dual [1]; [8],1.11
CC(C)CC(NC(=O)C1OC1C(=O)O)C(=O)NCCCCNC(=N)N (stereo not given) (library stock concentration (final ~1000-fold dilution): 10 mM),NF-kB SEAP reporter activity,RAW-Dual [3]; agonist: LPS (TLR4) 0.1 ug/mL,0.999
same,NF-kB SEAP reporter activity,RAW-Dual [3]; [4],1.01
same,NF-kB SEAP reporter activity,RAW-Dual [3]; [5],1.12
same,NF-kB SEAP reporter activity,RAW-Dual [3]; [6],1.12
CC(=O)C(=O)Oc1ccccc1C(=O)O,NF-kB SEAP reporter activity,RAW-Dual [1]; [7],1.46
same,NF-kB SEAP reporter activity,RAW-Dual [1]; [8],1.68
CC(=O)C(=O)Oc1ccccc1C(=O)O (library stock concentration (final ~1000-fold dilution): 10 mM),NF-kB SEAP reporter activity,RAW-Dual [3]; agonist: LPS (TLR4) 0.1 ug/mL,1.07
same,NF-kB SEAP reporter activity,RAW-Dual [3]; [4],1.04
same,NF-kB SEAP reporter activity,RAW-Dual [3]; [5],0.887
same,NF-kB SEAP reporter activity,RAW-Dual [3]; [6],1.12
NNC(=O)c1ccncc1,NF-kB SEAP reporter activity,RAW-Dual [1]; [7],0.948
same,NF-kB SEAP reporter activity,RAW-Dual [1]; [8],1.05
O=S(=O)(N=Cc1c(O)ccc2ccccc12)c1cccs1,NF-kB SEAP reporter activity,RAW-Dual [1]; [7],0.768
same,NF-kB SEAP reporter activity,RAW-Dual [1]; [8],1.03
O=S(=O)(N=Cc1c(O)ccc2ccccc12)c1cccs1 (library stock concentration (final ~1000-fold dilution): 10 mM),NF-kB SEAP reporter activity,RAW-Dual [3]; agonist: LPS (TLR4) 0.1 ug/mL,1.28
same,NF-kB SEAP reporter activity,RAW-Dual [3]; [4],0.662
same,NF-kB SEAP reporter activity,RAW-Dual [3]; [5],1.04
same,NF-kB SEAP reporter activity,RAW-Dual [3]; [6],0.853
O=C(N/N=C/c1c(O)ccc2ccccc12)c1ccncc1,NF-kB SEAP reporter activity,RAW-Dual [1]; [7],2.57
same,NF-kB SEAP reporter activity,RAW-Dual [1]; [8],1.75
O=C(N/N=C/c1c(O)ccc2ccccc12)c1ccncc1 (library stock concentration (final ~1000-fold dilution): 10 mM),NF-kB SEAP reporter activity,RAW-Dual [3]; agonist: LPS (TLR4) 0.1 ug/mL,2.18
same,NF-kB SEAP reporter activity,RAW-Dual [3]; [4],2
same,NF-kB SEAP reporter activity,RAW-Dual [3]; [5],1.15
same,NF-kB SEAP reporter activity,RAW-Dual [3]; [6],1.92
NNC(=O)c1ccncc1 (library stock concentration (final ~1000-fold dilution): 10 mM),NF-kB SEAP reporter activity,RAW-Dual [3]; agonist: LPS (TLR4) 0.1 ug/mL,1.22
same,NF-kB SEAP reporter activity,RAW-Dual [3]; [4],1.05
same,NF-kB SEAP reporter activity,RAW-Dual [3]; [5],1.09
same,NF-kB SEAP reporter activity,RAW-Dual [3]; [6],1.05
Cl.c1ccc2c(-c3cnn4cc(-c5ccc(N6CCNCC6)cc5)cnc34)ccnc2c1 (library stock concentration (final ~1000-fold dilution): 10 mM water),NF-kB SEAP reporter activity,RAW-Dual [3]; agonist: LPS (TLR4) 0.1 ug/mL,0.64
same,NF-kB SEAP reporter activity,RAW-Dual [3]; [4],0.253
same,NF-kB SEAP reporter activity,RAW-Dual [3]; [5],0.171
same,NF-kB SEAP reporter activity,RAW-Dual [3]; [6],0.354
Cl.c1ccc2c(-c3cnn4cc(-c5ccc(N6CCNCC6)cc5)cnc34)ccnc2c1,NF-kB SEAP reporter activity,"RAW-Dual [1]; library stock concentration (final ~1000-fold dilution): 10 mM water, cytotoxicity flag (confluency mask): not cytotoxic, agonist: Imiquimod (TLR7) […]",0.986
same,NF-kB SEAP reporter activity,"RAW-Dual [1]; library stock concentration (final ~1000-fold dilution): 10 mM water, cytotoxicity flag (confluency mask): not cytotoxic, agonist: MPLA (TLR4) […]",0.571
C=CC1CC1(NC(=O)C1CC2CN1C(=O)C(C(C)(C)C)NC(=O)OC1CC1CCCCCc1nc3ccc(OC)cc3nc1O2)C(=O)NS(=O)(=O)C1CC1 (stereo not given),NF-kB SEAP reporter activity,RAW-Dual [1]; [7],1.3
same,NF-kB SEAP reporter activity,RAW-Dual [1]; [8],1.22
CC(C)(C)C1NC(=O)OC2CCCC2OC/C=C/C(F)(F)c2nc3ccccc3nc2OC2CC(C(=O)NC3(C(=O)NS(=O)(=O)C4(C)CC4)CC3C(F)F)N(C2)C1=O (stereo not given),NF-kB SEAP reporter activity,RAW-Dual [1]; [7],2.27
same,NF-kB SEAP reporter activity,RAW-Dual [1]; [8],2.15
C=CC1CC1(NC(=O)C1CC2CN1C(=O)C(C(C)(C)C)NC(=O)OC1CC1CCCCCc1nc3ccc(OC)cc3nc1O2)C(=O)NS(=O)(=O)C1CC1 (stereo not given) (library stock concentration (final ~1000-fold dilution): 10 mM),NF-kB SEAP reporter activity,RAW-Dual [3]; agonist: LPS (TLR4) 0.1 ug/mL,1.3
same,NF-kB SEAP reporter activity,RAW-Dual [3]; [4],1.46
same,NF-kB SEAP reporter activity,RAW-Dual [3]; [5],0.913
same,NF-kB SEAP reporter activity,RAW-Dual [3]; [6],0.835
CC(C)(C)C1NC(=O)OC2CCCC2OC/C=C/C(F)(F)c2nc3ccccc3nc2OC2CC(C(=O)NC3(C(=O)NS(=O)(=O)C4(C)CC4)CC3C(F)F)N(C2)C1=O (stereo not given) (library stock concentration (final ~1000-fold dilution): 10 mM),NF-kB SEAP reporter activity,RAW-Dual [3]; agonist: LPS (TLR4) 0.1 ug/mL,1.29
same,NF-kB SEAP reporter activity,RAW-Dual [3]; [4],2.62
same,NF-kB SEAP reporter activity,RAW-Dual [3]; [5],0.986
same,NF-kB SEAP reporter activity,RAW-Dual [3]; [6],2.09
